Screening results as filed in PubChem.
Sfp inh – blocks B. subtilis Sfp PPTase activity. Q9F4F7. Biochemical Sfp PPTase activity, qHTS. Potency, µM, usual class: inhibitors. 3.5% of 310,000 active;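 also: the enzyme is Sfp with the accession as filed and its product quenches rhodamine fluorescence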
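With Hepes-Na pH 7.6 buffer containing 10 mM MgCl2, Sfp (15 nM) modified BHQ-2-YbbR (12.5 uM) using rhodamine-CoA (5 uM). Two reads 30 minutes apart at 525/598 nm yielded each well's rate.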
PLK1 PBD inh – PLK1 (human) polo-box domain binding inhibition. P53350. Plk1 PBD binding of FITC phosphopeptide, fluorescence polarization. Potency, µM, hits mostly inhibitors. 2.8% of 360,000 active. AID 720504; also: series mostly up to about 57 µM; nearly all actives have a fitted effect of over 65% in size
G9a inh – inhibitors of human histone lysine methyltransferase G9a | Potency, µM (highest dose often 102 µM), usual class: inhibitors | Q96KQ7 | G9a H3K9 monomethylation, AlphaScreen, 2 h | 8.8% of 350,000 active | AID 504332; also: nearly all actives have a fitted effect of over 75% in size
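Enzyme 20 nM + cpd, 15 min RT; add b-H3K9 pep 500 nM / SAM 20 uM; 2 h RT; anti-H3K9me1 Ab 0.5 ug/mL + SA donor / anti-rabbit acceptor beads 20 ug/mL each, 10 min; AlphaScreen read.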
HP1b chromo inh – HP1-beta chromodomain-methylated histone interaction inhibition; Potency, µM (doses to about 114 µM), actives largely listed as inhibitors; AlphaScreen HP1-beta / biotin-H3K9me3 peptide binding; AID 540317; P83916; 0.56% of 390,000 active; also: nearly all actives have a fitted effect of over 70% in size
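Compound inhibition of the preformed complex between 50 nM HP1-beta and 50 nM biotinylated H3K9me3 peptide was read by AlphaScreen. Buffer was PBS pH 7.4 with 0.01% Tween-20. Incubations ran 30 min at room temperature, with 10 ug/mL donor/acceptor beads.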
JMJD2A Tudor – blocks the human JMJD2A Tudor domain | O75164 | AlphaScreen JMJD2A-Tudor / H3K4me3 peptide binding | Potency, µM (doses to about 114 µM), actives largely listed as inhibitors | 4.4% of 390,000 active | AID 504339; also: nearly all actives have a fitted effect of over 50% in size
Target sequence (O75164 whole entry, looked up, the tested form may be a part): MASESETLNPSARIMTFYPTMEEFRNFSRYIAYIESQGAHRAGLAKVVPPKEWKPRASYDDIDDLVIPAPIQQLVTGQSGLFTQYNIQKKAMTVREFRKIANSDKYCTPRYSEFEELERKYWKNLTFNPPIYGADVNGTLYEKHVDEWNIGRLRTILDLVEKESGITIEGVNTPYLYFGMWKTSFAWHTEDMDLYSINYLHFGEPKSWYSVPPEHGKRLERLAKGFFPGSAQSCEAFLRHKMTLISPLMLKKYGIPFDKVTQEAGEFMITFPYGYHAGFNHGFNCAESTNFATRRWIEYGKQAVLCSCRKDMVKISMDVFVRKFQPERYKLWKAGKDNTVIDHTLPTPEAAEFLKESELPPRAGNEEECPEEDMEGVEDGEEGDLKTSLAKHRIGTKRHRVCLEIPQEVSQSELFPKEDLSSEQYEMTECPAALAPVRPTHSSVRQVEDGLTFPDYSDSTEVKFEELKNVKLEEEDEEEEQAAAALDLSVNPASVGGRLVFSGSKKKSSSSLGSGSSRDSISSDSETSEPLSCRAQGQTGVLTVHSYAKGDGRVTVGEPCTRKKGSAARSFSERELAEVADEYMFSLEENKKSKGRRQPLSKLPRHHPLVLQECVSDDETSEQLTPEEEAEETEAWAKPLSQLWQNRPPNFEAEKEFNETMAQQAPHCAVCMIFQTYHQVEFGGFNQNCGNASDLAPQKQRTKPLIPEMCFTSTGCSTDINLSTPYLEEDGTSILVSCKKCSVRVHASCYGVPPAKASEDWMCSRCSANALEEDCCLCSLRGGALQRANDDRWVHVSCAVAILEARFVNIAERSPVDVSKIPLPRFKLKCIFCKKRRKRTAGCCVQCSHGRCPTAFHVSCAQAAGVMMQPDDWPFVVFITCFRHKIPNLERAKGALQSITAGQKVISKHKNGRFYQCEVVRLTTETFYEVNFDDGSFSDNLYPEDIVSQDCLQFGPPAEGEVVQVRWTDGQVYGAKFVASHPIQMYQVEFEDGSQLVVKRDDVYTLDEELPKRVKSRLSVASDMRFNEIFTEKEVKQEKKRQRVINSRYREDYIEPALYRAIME
BAZ2B block – inhibitors of human BAZ2B bromodomain; AlphaScreen BAZ2B-H3K14Ac peptide displacement; Potency, µM (series often up to 114 µM), most hits filed as inhibitors; 4.4% of 360,000 active; AID 504333; also: nearly all actives have a fitted effect of over 60% in size
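Protein-peptide AlphaScreen: BAZ2B 50 nM, b-H3K14Ac 50 nM, 1x PBS pH 7.4 + 0.01% Tween-20. Preincubation 30 min RT; cpd 30 min RT (top 110 uM); beads 20 min RT, light-protected.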
A number is an active result; . = inactive; ? = inconclusive; / = not tested or not shown; [ ] = remark or other dose. Rows were chosen to be rich in hits. Some 12% of all compounds tested hit in one or more screens of this group. Calls follow the shape of the dose curve; as a rule, active = well fitted curve in the direction sought with a large enough effect; inconclusive = small, poorly fitted or top-dose-only effect, or another doubt; inactive = no such curve, though single readings can be large; an effect the other way counts as inactive or inconclusive.

SMILES	Sfp inh	PLK1 PBD inh	G9a inh	HP1b chromo inh	JMJD2A Tudor	BAZ2B block
S=C(NCCCc1cnc[nH]1)NCCCN(CCc1ccccc1)c1ccc(Br)cn1	/	/	/	?	56µM	/
CCCCNC(=O)/C(=C\c1ccc([N+](=O)[O-])o1)NC(=O)c1ccccc1	.	21µM	.	.	.[11.4 µM]	.
Cc1ccc(OCC(=O)N2CCc3ccccc32)cc1	.	.	.	.	.	.
CCc1c(CN2CCN(c3ccc(F)cc3)CC2)csc1C	/	/	?	.	.	.
C=CCOc1ccc(/C=N/Nc2ccccn2)cc1OC	?	.	.	.	.	.
CCOC(=O)c1noc2ncnc(N3CCC(C)CC3)c12	/	/	.	.	.	.
O=C(/C=C/c1ccco1)Nc1ccccc1C(=O)O	18µM	?	14µM	.	?	.
O=C(NCCN1CCOCC1)c1ccc2c(c1)N(Cc1ccccc1)CCS2	.	27µM	50µM	.	?	.
COc1ccc(CCn2c(NN)nc3c2c(=O)[nH]c(=O)n3C)cc1	50µM	.	/	.	.	.
Cc1ccc(S(=O)(=O)CC(=O)Nc2sc3c(c2C(N)=O)CCCC3)cc1	/	/	.	.	.	.
O=C(/C=C/c1ccc2c(c1)OCO2)c1ccccn1	32µM	.	?	.	.	?
Cc1cccc(NC(=O)/C(=C\c2ccc([N+](=O)[O-])o2)NC(=O)c2ccc(Cl)cc2)c1	.	.	?	?	35µM	50µM
CCc1ccc(CCC(=O)Nc2nccs2)o1	8.9µM	.	?	.	.	.
O=[N+]([O-])c1ccc(Cl)c(C[n+]2cccc3ccccc32)c1	.	.	/	.	.	.
Cc1cc(C(F)(F)F)nn1CC(=O)NNC(=S)Nc1ccc(F)cc1	.	.	.[12.7 µM]	.	.	.
O=S(=O)(c1ccc2c(c1)CCCC2)N1CCNCC1	/	.	.[12.7 µM]	.	.	.
COc1ccc(C2c3cc(OC)c(OC)cc3CCN2C(=O)c2ccccc2Br)cc1OC (stereo not given)	.	.	.	.	.	.
CN(C)c1ncc2nc(-c3cc(F)cc(F)c3)c(=O)n(C[C@H]3CCCO3)c2n1	.	/	.[0.501 µM]	/	/	/
Cc1ccc(S(=O)(=O)NC(=S)c2ccccc2)cc1	/	.	/	.	.	/
O=C(OCC(=O)c1ccc(Cl)s1)c1cnccn1	.	.	35µM	.	.	?
CN(C)CCn1nnnc1SCC1=C(C(=O)O)N2C(=O)[C@@H](NC(=O)Cc3csc(N)n3)[C@H]2SC1	/	?	15.8µM	.	56.2µM	50.1µM
C/C(=N\Nc1ccc(F)cc1)c1ccc(N2CCOCC2)c(F)c1	.	?	28µM	.	.	.
Cc1ccccc1Nc1nnc(-c2ccc(C)c(S(=O)(=O)N3CCN(C)CC3)c2)c2ccccc12	/	/	.	.	.	.
CCOC(=O)c1c(N/C=C(\C#N)c2nc(-c3ccc(OC(C)=O)cc3)cs2)sc2c1CCC2	/	.	/	.	.	/
CC(C)(CC(=O)O)CC(=O)N1CCCN(c2nccc(C(F)(F)F)n2)CC1	.	.	.[0.501 µM]	.	.	.
SMILES	Sfp inh	PLK1 PBD inh	G9a inh	HP1b chromo inh	JMJD2A Tudor	BAZ2B block
O=C(CCNC(=O)Cn1cnc2ccccc2c1=O)NCC1COc2ccccc2O1 (stereo not given)	.	3µM	.	?	?	.
CCN(CC)S(=O)(=O)c1ccc2c(c1)nc(CN(C)C(=O)Nc1ccc(C)c(F)c1)n2C	/	/	.[12.7 µM]	.	.	.
O=C(NCc1ccccc1Cl)c1ccc2c(c1)N(Cc1ccccc1)CCS2	/	/	.	.	.	.
COc1ccccc1C1CCN(Cc2cccc(C(=O)N3CCC(O)CC3)c2)CC1	.	.	.[12.7 µM]	.	.	.
CCC(C(=O)Nc1nnc(-c2ccco2)s1)c1ccccc1 (stereo not given)	.	.	.	.	.	?
O=C(CSc1nnnn1-c1ccccc1)c1ccco1	.	.	50µM	.	.	.
O=C1CC(c2nc3ccccc3[nH]2)CN1c1ccccc1 (stereo not given)	.	.	?	.	.	.
Cc1nc(NC(=S)NC(=O)c2cncc(Br)c2)ccc1Br	?	21µM	/	.	18µM	.
CCN(c1ccccc1)S(=O)(=O)c1ccc(OC)c(NC(=O)CCc2nc3ccccc3c(=O)[nH]2)c1	/	.	45µM	.	.	.
CCn1c(N2CCN(S(=O)(=O)c3ccccc3C(F)(F)F)CC2)nc2ccccc21	.	.	50.1µM	.	.	?
COc1ccc(CCNC(=O)CN2CCC(C)CC2)cc1OC	.	.	?	?	?	56µM
CCn1c(SCC(=O)c2ccc3c(c2)OCCO3)nnc1C(C)C	?	.	45µM	.	.	.
O=C(O)c1ccc(N/N=C/C=C/c2ccc([N+](=O)[O-])o2)cc1	?	.	32µM	?	45µM	40µM
COc1ccc(CCN2C(=O)N(c3cccc(C)c3)C(=O)C2CC(=O)Nc2ccccc2)cc1OC (stereo not given)	/	/	.	.	.	.
CCCCCN1C2=NCCN2c2ccccc21	.	23.8µM	.	?	.[11.4 µM]	.
Cc1cc(N(CCO)CCO)ccc1N=Nc1cc(F)ccc1F	.	.	14µM	?	22µM	22µM
CCOC(=O)c1[nH]c2c(c1Cc1ccccc1)C(=O)CC(c1ccc(Cl)cc1)C2 (stereo not given)	/	/	.	.	.	.
Cc1ccc2scc(N3CCCCC3)c(=O)c2c1	/	/	.	.	?	?
Cc1ccc(NC(=O)NC(=O)CSc2nnc(-c3ccc(Cl)cc3Cl)n2N)c(C)c1	.	.	.	.	.	.
O=C(CCc1ccccc1)Nc1nccs1	.	.	.[0.501 µM]	.	.	.
C#CCOCCOCCOCCNc1nc(N2CCN(C(=O)CCCCCCCCCCNC(=O)[C@H]([C@@H](C)CC)n3cc(CCCCCN)nn3)CC2)nc(N2CCN(C(=O)CCCCCCCCCCNC(=O)[C@H]([C@@H](C)CC)n3cc(CCCCN=C(N)N)nn3)CC2)n1	/	/	.[2.33 µM]	/	/	56µM
C#CCOCCOCCOCCNc1nc(N2CCN(C(=O)[C@H]([C@@H](C)O)n3cc(CCCCN)nn3)CC2)nc(N2CCN(C(=O)[C@H](CCCCN)n3cc(CCC(=O)O)nn3)CC2)n1	/	.	?	.	.	?
CC(C)=NNc1nc(-c2ccccc2)cs1	79.4µM	.	?	.	.	.
